# Assay outcomes deposited in PubChem BioAssay by Broad Institute.
# NSD2 inh – inhibitors of human histone methyltransferase NSD2 | O96028 | NSD2 peptide methylation, AlphaScreen, 120 min | inhibition, % at 12.5 µM | 310,000 compounds, 0.54% hits; in the data active = inhibition above about 50%
# RAD52 inh – inhibitors of human RAD52 DNA annealing. P43351. recombinant RAD52 DNA annealing, FRET fluorescence. inhibition, % at 18.7 µM. 360,000 compounds, 0.46% hits. AID 651710;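 active = every replicate showing at least 50% inhibition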
# RAD54 branch – RAD54 (human) branch migration inhibition; Q92698; RAD54 Holliday junction branch migration, FAM/BHQ fluorescence; inhibition, % at 10.4 µM; 360,000 compounds, 0.14% hits; AID 602329;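 active = mean normalized replicate activity at least 40 and at least half of replicates scoring 40 or more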;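 note: 0% = median of neutral control wells and 100% = median of positive control wells; inhibitors cause a drop in the FAM fluorescence signal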
# Casp6 inh – inhibitors of human caspase-6; P55212; purified caspase-6, Z-VEID-R110 cleavage fluorescence; inhibition, % at 12.5 µM; 350,000 compounds, 0.53% hits;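 active = mean inhibition across replicates at least about 35%, with every replicate also reaching that limit, limit read from the data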;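 note: 0% = median of neutral control wells and 100% = no fluorescence left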
# Target sequence (P55212 24-179 limits assumed): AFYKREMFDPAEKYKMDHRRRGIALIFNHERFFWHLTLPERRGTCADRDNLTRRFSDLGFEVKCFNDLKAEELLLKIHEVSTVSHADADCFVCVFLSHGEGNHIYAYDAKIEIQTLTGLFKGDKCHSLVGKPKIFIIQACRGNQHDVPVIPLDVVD
# Target sequence (P55212 194-293 limits assumed): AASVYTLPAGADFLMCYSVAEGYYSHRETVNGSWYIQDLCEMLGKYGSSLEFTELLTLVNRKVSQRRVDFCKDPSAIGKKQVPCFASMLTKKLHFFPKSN
# Glyco luc inh – N-linked glycosylation inhibition. D54 ERlucT glycosylation luciferase reporter, 24 h; percent of 100 nM tunicamycin response. 360,000 compounds, 0.23% hits. reporter increase, % at 12.5 µM. AID 588692;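 active = mean luciferase reporter signal, scaled so untreated is 0 and the glycosylation-blocking control 100, at or above a set limit in every replicate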;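 note: luciferase carries N-glycosylation sites so blocking glycosylation raises the light; 0% = median of neutral control wells and 100% = median of 100 nM tunicamycin wells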
# * hit, by the source's call; i = inactive; . = no result given. In the library only some 1.2% were active in any assay of this set; here they are far more common.
SMILES,NSD2 inh,RAD52 inh,RAD54 branch,Casp6 inh,Glyco luc inh
COc1ccc(NC(=O)N2CCCCN3[C@H](CO)[C@H](c4ccc(C#Cc5ccccc5)cc4)[C@H]3C2)cc1,.,95.0*,3.8,-1.3,.
CNC(=O)C[C@H]1CC[C@H]2[C@@H](COc3ccc(NC(=O)NC(C)C)cc3C(=O)N2C)O1,.,.,4.1,.,.
COc1ccc(C(CCN2CCCC2)c2c(OC)cc(OC)c3c(-c4ccccc4)cc(=O)oc23)cc1 (stereo not given),.,32.8,-3.6,0.5,-8.0
C[C@H]1CN([C@@H](C)CO)C(=O)Cc2cc(NS(=O)(=O)c3ccc(F)cc3)ccc2O[C@H]1CN(C)S(=O)(=O)c1ccccc1,.,-3.6,1.3,0.2,.
C[C@@H]1CN([C@@H](C)CO)C(=O)Cc2cc(NC(=O)Nc3ccc(F)cc3)ccc2O[C@H]1CN(C)C(=O)Nc1cccc2ccccc12,.,6.9,6.6,0.1,.
O=C(COC(=O)c1ccc(Br)o1)Nc1ncc(Cl)cc1Cl,2.4,-23.5,.,11.2,1.7
COC(=O)CNC(=O)C1CCN(S(=O)(=O)c2cccc3nsnc23)CC1,-5.4,-7.5,-5.1,2.5,0.1
COc1cccc(NC(=O)Nc2ccc3c(c2)C(=O)N(C)C[C@@H](OC)[C@H](C)CN[C@@H](C)CO3)c1,.,54.1*,10.6,-2.2,.
Cc1cccc(C(=O)Nc2cccc(NC(=O)c3ccccc3)c2)c1,0.5,-11.8,5.4,54.3*,-2.2
Cc1ccc(S(=O)(=O)Oc2ccc(/C=C3\C(=N)N4N=C(S(C)(=O)=O)SC4=NC3=O)cc2)cc1,46.7,-51.3,1.0,58.7*,1.6
Cc1ccc(NC(=S)NC(=O)/C=C/c2ccco2)c(O)c1,11.2,-41.5,-11.0,42.8*,-0.8
CCOc1cc(N2CCOCC2)c(OCC)cc1NS(=O)(=O)c1cc(NC(C)=O)ccc1OC,13.7,-17.9,2.4,36.7*,2.7
C=CCNC(=O)/C(C#N)=C/c1c(C)nn(-c2ccc(Cl)cc2)c1Cl,-0.2,-9.5,.,-2.2,26.2*
CCC(=O)N1CCC1(C)C(=O)Nc1ccc2c(c1)CCN2C(C)=O (stereo not given),1.6,-4.1,4.0,48.6*,1.4
COc1cccc(N2[C@@H](CC(C)=O)c3ccc(/C=C/C(C)=O)cc3S2(=O)=O)c1,.,-62.3,-2.4,-2.8,37.7*
CO[C@H]1CN(C)C(=O)c2cc(NC(=O)Nc3ccccc3F)ccc2OC[C@@H](C)NC[C@@H]1C,.,15.8,6.3,.,.
CCOC(=O)N(O)c1ccc(C=Cc2ccccc2)cc1,.,-3.2,.,67.4*,-11.6
C[C@@H]1CN([C@H](C)CO)C(=O)c2cccc(NS(=O)(=O)c3cn(C)cn3)c2O[C@H]1CN(C)Cc1ccc(Oc2ccccc2)cc1,.,3.5,12.0,-1.2,.
Cc1ccc(S(=O)(=O)N2C[C@H](O)COC[C@H]3O[C@@H](CC(=O)NCC4CCCCC4)CC[C@@H]32)cc1,.,33.8,-9.6,2.1,.
Cc1[nH]nc2c1C(c1ccc(-c3ccc(Cl)cc3)o1)C(C#N)=C(N)O2 (stereo not given),7.1,.,.,.,28.8*
CN(C)C(=O)C[C@H]1C[C@@H]2c3cc(NC(=O)NC4CCCCC4)ccc3O[C@@H]2[C@H](CO)O1,.,-6.3,8.0,-1.6,.
CCOc1ccc(S(=O)(=O)NCCC(=O)NCC2(N3CCCCC3)CCCCC2)cc1,-0.1,-5.3,6.1,49.6*,-1.1
CO[C@H]1CN(C)C(=O)c2cc(NC(=O)Cc3ccccc3)ccc2OC[C@H](C)NC[C@@H]1C,.,-8.2,0.6,.,.
O=C(O)c1cc(S(=O)(=O)N2CCN(S(=O)(=O)c3ccc4ccccc4c3)CC2)ccc1Br,6.0,-17.9,-0.3,40.3*,0.9
CN1C=C/C(=C\c2cc[n+](C)c3ccccc23)c2ccccc21,.,79.3*,81.6*,-1.5,-7.3
SMILES,NSD2 inh,RAD52 inh,RAD54 branch,Casp6 inh,Glyco luc inh
CCOC(=O)c1sc(NC(=O)C2C3C=CC(C3)C2C(=O)O)nc1C (stereo not given),0.9,-7.5,-4.6,54.8*,-0.9
C[C@@]12C(=O)Nc3cc(Cl)ccc3C(=O)N1[C@H]1c3ccccc3OC[C@@H]1[C@@H]2c1ccccc1,.,.,-7.9,.,31.4*
O=C(C[C@@H]1CC[C@H]2[C@@H](COC[C@@H](O)CN2Cc2cccc(Cl)c2)O1)N1CCOCC1,.,-7.8,3.2,0.9,.
C[C@@H]1CCCCO[C@@H](CN(C)Cc2ccc(C(F)(F)F)cc2)[C@H](C)CN([C@H](C)CO)C(=O)c2cc(N(C)C)ccc2O1,.,-4.5,-2.6,0.2,.
CO[C@@H]1CN(C)C(=O)c2cc(NC(=O)c3ccc(Oc4ccccc4)cc3)ccc2OC[C@@H](C)N(C(C)=O)C[C@H]1C,.,-2.2,-0.7,1.2,.
COc1ccc2c3c([nH]c2c1)[C@H](CO)N(Cc1nccs1)CC31CN(C(=O)C2CC2)C1,.,-25.3,.,-2.3,.
Cc1ccc(S(=O)(=O)N2C[C@H](O)COC[C@@H]3O[C@H](CC(=O)NCC4CCCCC4)CC[C@H]32)cc1,.,54.3*,3.1,0.8,.
C[C@H](CO)N1C[C@H](C)[C@@H](CN(C)Cc2cccc(C(F)(F)F)c2)OCc2cn(nn2)CCCC1=O,.,3.1,15.8,2.4,.
O=c1[nH]c(=O)n(C2CC(O)C(CO)O2)cc1Br (stereo not given),1.1,-6.8,.,-0.6,35.8*
O=C(N/N=C/c1cn(Cc2ccccc2)c2ccccc12)c1cc(O)cc(O)c1,4.6,-24.0,2.0,52.8*,-0.5
CCC(CNc1cc(OC)cc2cccnc12)NC1CCCCC1 (stereo not given),79.7*,36.0,.,70.5*,1.5
CCN(CC)c1ccc(/C=C/c2ccc3ccc(OC)cc3[n+]2CC)cc1,75.5*,-34.2,-2.7,2.0,6.2
COc1ccc(C[C@@H]2CCn3cc(nn3)COC[C@@H](CC(C)C)NC2=O)cc1,.,7.0,.,-1.8,.
Cc1noc(C)c1S(=O)(=O)N(C)C[C@H]1OCCCC[C@H](C)Oc2ccc(NS(=O)(=O)c3ccc(F)cc3)cc2C(=O)N([C@H](C)CO)C[C@@H]1C,.,.,4.1,.,.
CC(C)NC(=O)Nc1ccc2c(c1)C(=O)N([C@H](C)CO)C[C@@H](C)[C@@H](CN(C)Cc1ccc3c(c1)OCO3)O2,.,-1.5,-12.6,0.4,.
CC(C)N1CCc2c(sc(NC(=O)c3cc(-c4cccs4)nc4ccccc34)c2C(N)=O)C1,.,.,78.0*,.,-4.6
CC(=O)Nc1ccc(S(=O)(=O)Nc2nc3ccccc3nc2Nc2ccc(C(=O)O)c(O)c2)cc1,47.7,-37.2,-0.5,72.7*,2.6
CO[C@H]1CN(C)C(=O)c2ccc(NC(=O)C3CCC3)cc2OC[C@H](C)N(C(=O)CN(C)C)C[C@H]1C,.,.,-8.1,.,.
CCC(=O)Nc1c(C#N)c2nc3ccccc3nc2n1-c1ccccc1C,16.0,.,6.8,.,0.0
COc1cc2ccnc(C=O)c2cc1OC,-0.5,.,3.5,.,18.8
O=C1CCn2c1c(O)c1ccccc1c2=O,25.9,i,.,95.1*,0.4
O=C1C(=Cc2cn(-c3ccccc3)nc2-c2ccc(OCc3ccc(Cl)cc3)cc2)SC(=S)N1CCS(=O)(=O)O,.,-10.9,-2.1,46.0*,-1.1
Cc1csc(=Nc2ccccc2)n1CCCN1CCCC1=O,4.3,-0.3,-4.7,.,-0.9
N=C(N)c1ccc(OCCCCCOc2ccc(C(=N)N)cc2)cc1,.,16.0,6.2,-5.6,-0.6
CCC(=O)Nc1ccc2c(c1)OC[C@H](C)N(Cc1cccc(F)c1)C[C@@H](C)[C@H](OC)CN(C)C2=O,.,19.3,-1.6,-3.5,.
